Compounds without any hit were thinned out: in the full panel of roughly 79,000, 15% have a hit. Calls of active or inactive are those of the source. Cut-off read from the data, not from the text of the source: active = growth inhibition above about 70%; inactive = the rest.
Columns and labels:
[1] = NCI Yeast Anticancer Drug Screen. Data for the rad50 strain (AID 155);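 note: 0% = growth of vehicle-only cultures of the same strain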; details: S. cerevisiae rad50 strain growth inhibition, hits give high values
Method in brief: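 Yeast carrying a defined DNA repair defect were exposed to test compounds, and growth was compared with vehicle-treated controls to give percent inhibition.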

[2] = NCI Yeast Anticancer Drug Screen. Data for the mec2-1 strain (AID 157); details: S. cerevisiae mec2-1 strain, hits give high values
Method in brief: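 Readout is yeast growth inhibition, normalised to vehicle-treated controls, in the mec2-1 strain exposed to compound.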

[3] = NCI Yeast Anticancer Drug Screen. Data for the sgs1 mgt1 strain (AID 161);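 note: 0% = growth of cultures given vehicle only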; details: S. cerevisiae sgs1 mgt1 strain, hits give high values
Method in brief: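 Yeast cells carrying a defined DNA-repair defect were exposed to test compounds. Growth inhibition was measured relative to vehicle-treated controls.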

[4] = NCI Yeast Anticancer Drug Screen. Data for the cln2 rad14 strain (AID 165);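 note: 0% = growth equal to vehicle treated cultures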; details: S. cerevisiae cln2 rad14 strain, hits give high values
Method in brief: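 Relative to vehicle controls, growth inhibition of compound-treated cln2 rad14 yeast was recorded.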

[5] = NCI Yeast Anticancer Drug Screen. Data for the bub3 strain (AID 167); details: S. cerevisiae bub3 mutant strain, hits give high values
Method in brief: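 Compounds were applied to a genetically altered yeast strain carrying a cell-cycle control defect. Growth inhibition was scored against vehicle-treated controls.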

[6] = NCI Yeast Anticancer Drug Screen. Data for the mlh1 rad18 strain (AID 175); details: S. cerevisiae mlh1 rad18 strain growth inhibition, hits give high values
Method in brief: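 Test agents were incubated with a yeast strain of defined genotype (DNA damage repair defect). Inhibition of growth was derived by comparison with vehicle-exposed cultures.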

[7] = at 5.0 µM (retest, dose inferred, filed as 0.5)
[8] = at 50.0 µM (retest, dose inferred, filed as 5.0)

Measured: growth inhibition

O=C1c2ccccc2C(=O)c2sc(Nc3ccc([N+](=O)[O-])cc3)nc21
inactive: [1]; at 50.0 µM 60.3% | [3]; at 50.0 µM 58.1% | [4]; [7] 62% | [4]; at 50.0 µM 29%
active: [1]; [7] 89% | [1]; [8] 98% | [2]; [7] 91% | [2]; [8] 99% | [2]; at 50.0 µM 77.4% | [3]; [7] 99% | [3]; [8] 99% | [4]; [8] 99% | [5]; [7] 100% | [5]; [8] 99% | [5]; at 50.0 µM 80.7% | [6]; [7] 90% | [6]; [8] 99% | [6]; at 50.0 µM 84.5%

c1ccc(SSc2ccccc2)cc1
inactive: [1]; [7] -6% | [1]; [8] 64% | [1]; at 50.0 µM 47.3% | [2]; [7] -38% | [2]; [8] 18% | [2]; at 50.0 µM 20.7% | [3]; [7] 0% | [3]; [8] 25% | [4]; [7] 1% | [4]; [8] 3% | [4]; at 50.0 µM 18.9% | [5]; [7] 38% | [5]; [8] 20% | [5]; at 50.0 µM 26.7% | [6]; [7] -2% | [6]; [8] 50%
active: [3]; at 50.0 µM 77% | [6]; at 50.0 µM 87.7%

O=[N+]([O-])c1nccn1CCCNCCCn1ccnc1[N+](=O)[O-]
inactive: [1]; [7] 27% | [1]; [8] 28% | [1]; at 50.0 µM 0.45% | [2]; [7] 0% | [2]; [8] -2% | [2]; at 50.0 µM 1.2% | [3]; [7] 15% | [3]; [8] 26% | [3]; at 50.0 µM -6.7% | [4]; [7] 24% | [4]; [8] 17% | [4]; at 50.0 µM -20.1% | [5]; [7] 8% | [5]; [8] 14% | [5]; at 50.0 µM -14.9% | [6]; [7] 24% | [6]; [8] 20% | [6]; at 50.0 µM 21.1%

C/C(=N\NC(=S)N1CCCCCC1)c1ccccn1
inactive: [4]; [7] 67%
active: [1]; [7] 88% | [1]; [8] 99% | [1]; at 50.0 µM 91.5% | [2]; [7] 86% | [2]; [8] 99% | [2]; at 50.0 µM 92.6% | [3]; [7] 77% | [3]; [8] 99% | [3]; at 50.0 µM 92.3% | [4]; [8] 98% | [4]; at 50.0 µM 89.7% | [5]; [7] 87% | [5]; [8] 99% | [5]; at 50.0 µM 92.1% | [6]; [7] 90% | [6]; [8] 98% | [6]; at 50.0 µM 92%

CN(C)C(=S)/N=c1\ss/c(=N\C(=S)N(C)C)n1Cc1ccco1
inactive: [1]; [7] -2% | [1]; [8] 2% | [1]; at 50.0 µM 12.2% | [2]; [7] -2% | [2]; [8] 0% | [2]; at 50.0 µM -10.7% | [3]; [7] -2% | [3]; [8] 4% | [3]; at 50.0 µM -2.7% | [4]; [7] -4% | [4]; [8] 3% | [4]; at 50.0 µM 9.1% | [5]; [7] 0% | [5]; [8] -1% | [5]; at 50.0 µM -3.05% | [6]; [7] -1% | [6]; [8] 2% | [6]; at 50.0 µM -3.15%

Cc1nn(C(=O)c2ccccc2O)c2c1C(c1ccc3ccccc3c1O)SC(N)=N2 (stereo not given)
inactive: [1]; [7] 8% | [2]; [7] 0% | [3]; [7] -4% | [4]; [7] -9% | [4]; [8] 59% | [5]; [7] -13% | [6]; [7] 9%
active: [1]; [8] 97% | [1]; at 50.0 µM 97.1% | [2]; [8] 95% | [2]; at 50.0 µM 92.5% | [3]; [8] 96% | [3]; at 50.0 µM 96.8% | [4]; at 50.0 µM 92.1% | [5]; [8] 97% | [5]; at 50.0 µM 97.8% | [6]; [8] 98% | [6]; at 50.0 µM 97.7%

O=P(C(=S)Nc1ccccc1Cl)(c1ccccc1)c1ccccc1
active: [1]; [8] 96% | [1]; at 50.0 µM 88.5% | [2]; [8] 98% | [2]; at 50.0 µM 90.5% | [3]; [8] 96% | [3]; at 50.0 µM 92.8% | [4]; [8] 97% | [4]; at 50.0 µM 87.5% | [5]; [8] 97% | [5]; at 50.0 µM 89.2% | [6]; [8] 96% | [6]; at 50.0 µM 89.2%
inactive: [1]; [7] 15% | [2]; [7] 16% | [3]; [7] -1% | [4]; [7] -6% | [5]; [7] -26% | [6]; [7] -26%

CCCCCC/C=C\CCCCCCCCCc1c(O)c(OC)cc(O)c1CN(C)C
active: [1]; [8] 94% | [1]; at 50.0 µM 80.7% | [2]; [8] 94% | [2]; at 50.0 µM 88.3% | [3]; [8] 96% | [3]; at 50.0 µM 87.1% | [4]; at 50.0 µM 86.2% | [5]; [8] 96% | [5]; at 50.0 µM 80.8% | [6]; [8] 94% | [6]; at 50.0 µM 79.6%
inactive: [1]; [7] 5% | [2]; [7] -17% | [3]; [7] 15% | [4]; [7] 13% | [4]; [8] 30% | [5]; [7] 5% | [6]; [7] 2%

COC(=O)C(CCC(=O)Cc1ccccc1)N1C(=O)c2ccccc2C1=O (stereo not given)
inactive: [1]; [7] 6% | [1]; [8] 67% | [1]; at 50.0 µM 70% | [2]; [7] 1% | [2]; at 50.0 µM 56.9% | [3]; [7] 16% | [4]; [7] 10% | [4]; [8] 43% | [4]; at 50.0 µM 1.4% | [5]; [7] 8% | [6]; [7] 16%
active: [2]; [8] 91% | [3]; [8] 87% | [3]; at 50.0 µM 81.6% | [5]; [8] 86% | [5]; at 50.0 µM 76% | [6]; [8] 89% | [6]; at 50.0 µM 88%

CCCCCCCCN(CCCCCCCC)CC(O)c1cc(OCC)nc2ccccc12 (stereo not given)
active: [1]; [8] 96% | [1]; at 50.0 µM 97.8% | [2]; [8] 97% | [2]; at 50.0 µM 97.7% | [3]; [8] 96% | [3]; at 50.0 µM 97.4% | [4]; [8] 96% | [4]; at 50.0 µM 93.5% | [5]; [8] 97% | [5]; at 50.0 µM 97.8% | [6]; [8] 95% | [6]; at 50.0 µM 96.8%
inactive: [1]; [7] 2% | [2]; [7] 4% | [3]; [7] 4% | [4]; [7] 3% | [5]; [7] 9% | [6]; [7] 9%

— PubChem BioAssay (NCI)
